Measurements reported in PubChem BioAssay (Tox21).
Records with an inconclusive call do not appear. Active and inactive are the calls of the source. Unless noted, calls follow the shape of the dose curve; as a rule, active = well fitted curve in the direction sought with a large enough effect in the repeat runs; inconclusive = weak or mixed curves; inactive = no such curve, though single readings can be large; an effect the other way counts as inactive or inconclusive.

What was measured:
[1] = A CellTox Green Cytotoxicity Assay to monitor cytotoxicity in HEK293 cells - 32 hour (AID 1224881); also: nearly all actives have a fitted effect of over 40% in size
Method in brief: (§1)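 Dead-cell fluorescence measured kinetically: asymmetric cyanine dye, HEK293, 600 cells/well, 5 h settle, 23 nL cpd/DMSO, 37 C, reads 0–40 h every 8 h.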

[2] = A CellTox Green Cytotoxicity Assay to monitor cytotoxicity in HepG2 cells - 0 hour (AID 1224882); also: nearly all actives have a fitted effect of over 35% in size
Method in brief: (§2)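 First, HepG2 cells (600/well) mixed with reagent were plated; second, after 5 h at 37 C they received compounds via pintool; third, fluorescence was measured at 0 h through 40 h at 8 h intervals.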

[3] = A CellTox Green Cytotoxicity Assay to monitor cytotoxicity in HepG2 cells - 32 hour (AID 1224883); also: nearly all actives have a fitted effect of over 50% in size; also: potency is read from the fitted curve at half-maximal effect
Method in brief: as §2

[4] = A CellTox Green Cytotoxicity Assay to monitor cytotoxicity in HEK293 cells - 8 hour (AID 1224884); also: nearly all actives have a fitted effect of over 35% in size
Method in brief: as §1

[5] = qHTS RealTime-Glo MT Cell Viability Assay in HepG2 cells - 16 hour (AID 1224885); also: nearly all actives have a fitted effect of over 50% in size
Method in brief: (§3)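 Luminescence read-out: viable HepG2 cells reduce a prosubstrate to a NanoLuc substrate, giving a signal proportional to live cell number. Reads taken at 0, 8, 16, 24, 32 and 40 h of compound exposure at 37 C.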

[6] = qHTS RealTime-Glo MT Cell Viability Assay in HEK293 cells - 24 hour (AID 1224886); also: nearly all actives have a fitted effect of over 50% in size; also: potency is read from the fitted curve at half-maximal effect; as to activity change, negative = cytotoxicity: top concentration of the series differs between compounds
Method in brief: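 Nonlytic real-time viability readout: viable cells convert prosubstrate to NanoLuc substrate, giving luminescence proportional to live cell number. HEK293, 600 cells/well, compound added after 5 h, continuous culture at 37 C.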

[7] = A CellTox Green Cytotoxicity Assay to monitor cytotoxicity in HEK293 cells - 16 hour (AID 1224888); also: nearly all actives have a fitted effect of over 35% in size
Method in brief: as §1

[8] = qHTS RealTime-Glo MT Cell Viability Assay in HepG2 cells - 0 hour (AID 1224889); also: nearly all actives have a fitted effect of over 50% in size
Method in brief: as §3

[9] = A CellTox Green Cytotoxicity Assay to monitor cytotoxicity in HepG2 cells - 8 hour (AID 1224890); also: nearly all actives have a fitted effect of over 45% in size
Method in brief: as §2

[10] = qHTS assay to identify small molecule antagonists of the androgen receptor (AR) signaling pathway using the MDA cell line in the presence of 0.5 nM R1881 - cell viability counter screen (AID 1259242); also: nearly all actives have a fitted effect of over 45% in size
Method in brief: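 qHTS format. MDA-kb2 (MMTV-luc, AR/GR responsive) + cpd + 0.5 nM R1881 final, 16 hr 37C/0% CO2 → CellTiter-Fluor 30 min → fluorescence intensity.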

[11] = target: Estrogen receptor (Homo sapiens) (UniProt P03372); experiment: qHTS assay to identify small molecule antagonists of the estrogen receptor alpha (ER-alpha) signaling pathway using the BG1 cell line in the presence of 0.1 nM 17-beta-estradiol (AID 1259244); also: nearly all actives have a fitted effect of over 50% in size
Estrogen receptor (Homo sapiens), sequence (P03372 whole entry, looked up): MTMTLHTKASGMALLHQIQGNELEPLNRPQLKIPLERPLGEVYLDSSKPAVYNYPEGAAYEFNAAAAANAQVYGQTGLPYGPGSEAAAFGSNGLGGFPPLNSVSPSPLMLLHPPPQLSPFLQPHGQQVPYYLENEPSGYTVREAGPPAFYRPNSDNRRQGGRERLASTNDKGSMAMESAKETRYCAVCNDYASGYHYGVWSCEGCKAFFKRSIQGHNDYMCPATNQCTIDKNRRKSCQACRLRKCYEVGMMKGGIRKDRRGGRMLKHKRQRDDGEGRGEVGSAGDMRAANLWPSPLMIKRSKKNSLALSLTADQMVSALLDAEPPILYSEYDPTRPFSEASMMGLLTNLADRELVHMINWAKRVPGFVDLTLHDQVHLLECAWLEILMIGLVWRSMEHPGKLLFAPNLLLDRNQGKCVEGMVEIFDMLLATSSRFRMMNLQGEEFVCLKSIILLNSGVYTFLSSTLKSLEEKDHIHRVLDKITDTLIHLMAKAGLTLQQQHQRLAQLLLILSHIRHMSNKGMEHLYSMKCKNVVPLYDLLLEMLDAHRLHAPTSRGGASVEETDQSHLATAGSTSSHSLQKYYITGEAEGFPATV
Method in brief: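 Reporter is a stably transfected luciferase under four estrogen responsive elements in VM7Luc4E2 cells expressing native full-length ER-alpha; inhibition of 0.1 nM (final) 17beta-estradiol-driven signal over 22 h is read by luminescence.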

[12] = qHTS assay to identify small molecule HDAC inhibitors (AID 1259364);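 also: wild-type HCT-116 cells with endogenous class I/II HDAC activity; top concentration of the series differs between compounds; nearly all actives have a fitted effect of over 45% in size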
Method in brief: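 Quantitative high-throughput format: overnight-seeded HCT-116 cells got compounds for 2 hr at 37C; HDAC-Glo I/II reagent added, 30 min RT, luminescence measured.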

[13] = qHTS assay to identify small molecule agonists of the sonic hedgehog signaling (Shh) pathway - cell viability counter screen (AID 1259366); also: nearly all actives have a fitted effect of over 50% in size
Method in brief: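 CellTiter-Fluor fluorescence read-out, 1 hr at 37C, added after 23hr compound exposure. Cells: 3T3 Gli1-Luc, an NIH/3T3 clone with stably integrated Gli1-Luc reporter, plated 4hr before compound.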

[14] = qHTS assay to identify small molecule antagonists of the sonic hedgehog signaling (Shh) pathway - cell viability counter screen (AID 1259367); also: nearly all actives have a fitted effect of over 55% in size
Method in brief: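 CellTiter-Fluor signal in conditioned medium-stimulated 3T3 Gli1-Luc cells, 23 hr compound exposure, 37C.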

[15] = qHTS assay to identify small molecule agonists of the sonic hedgehog signaling (Shh) pathway (AID 1259368; calls by dose curve;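 also: NIH/3T3-derived 3T3Gli1-Luc cells carrying a stable Gli1-driven firefly luciferase reporter; series mostly up to about 92 µM; nearly all actives have a fitted effect of over 15% in size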)
Method in brief: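 Quantitative high-throughput format using a Gli1-driven firefly luciferase reporter line derived from NIH/3T3 cells. After a 24 hr compound treatment at 37 C and 5% CO2, luminescence reported Gli1 response element activity.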

[16] = qHTS assay to identify small molecule antagonists of the estrogen receptor alpha (ER-alpha) signaling pathway using the BG1 cell line in the presence of 0.1 nM 17-beta-estradiol - cell viability counter screen (AID 1259241); also: nearly all actives have a fitted effect of over 40% in size
Method in brief: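 Live-cell protease activity (CellTiter-Fluor fluorescence, 30 min) was read in the same wells after VM7Luc4E2 cells had been exposed to compounds with 0.1 nM 17beta-estradiol for 22 hr at 37C.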

[17] = target: Androgen receptor (Homo sapiens) (UniProt P10275); experiment: qHTS assay to identify small molecule antagonists of the androgen receptor (AR) signaling pathway using the MDA cell line in the presence of 0.5 nM R1881 (AID 1259243); also: nearly all actives have a fitted effect of over 50% in size; also: potency is read from the fitted curve at half-maximal effect
Androgen receptor (Homo sapiens), sequence (P10275 whole entry, looked up): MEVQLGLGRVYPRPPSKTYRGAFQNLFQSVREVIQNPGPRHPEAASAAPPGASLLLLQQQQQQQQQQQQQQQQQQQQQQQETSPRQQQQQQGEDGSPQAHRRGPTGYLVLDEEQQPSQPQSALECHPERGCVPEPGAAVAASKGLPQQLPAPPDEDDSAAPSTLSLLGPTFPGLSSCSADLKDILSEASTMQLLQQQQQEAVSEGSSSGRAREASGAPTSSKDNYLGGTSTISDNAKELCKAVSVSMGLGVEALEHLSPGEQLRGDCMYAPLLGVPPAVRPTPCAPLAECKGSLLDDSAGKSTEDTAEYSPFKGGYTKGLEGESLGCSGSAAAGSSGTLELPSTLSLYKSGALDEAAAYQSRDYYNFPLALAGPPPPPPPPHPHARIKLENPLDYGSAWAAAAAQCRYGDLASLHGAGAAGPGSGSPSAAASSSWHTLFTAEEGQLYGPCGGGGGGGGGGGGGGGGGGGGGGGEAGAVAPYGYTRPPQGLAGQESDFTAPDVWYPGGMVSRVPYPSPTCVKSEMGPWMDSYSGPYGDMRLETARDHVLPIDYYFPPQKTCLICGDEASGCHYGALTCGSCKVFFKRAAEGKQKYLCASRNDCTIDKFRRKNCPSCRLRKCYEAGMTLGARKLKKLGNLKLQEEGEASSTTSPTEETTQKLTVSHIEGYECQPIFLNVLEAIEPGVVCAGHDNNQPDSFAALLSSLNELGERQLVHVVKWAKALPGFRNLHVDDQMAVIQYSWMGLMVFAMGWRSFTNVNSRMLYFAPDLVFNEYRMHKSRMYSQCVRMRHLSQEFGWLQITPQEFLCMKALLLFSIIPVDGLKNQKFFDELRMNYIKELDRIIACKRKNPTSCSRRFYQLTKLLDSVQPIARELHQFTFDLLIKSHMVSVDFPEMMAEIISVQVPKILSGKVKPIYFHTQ
Method in brief: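 Antagonist mode quantitative HTS in MDA-kb2 MMTV-luciferase cells, agonist R1881 at 0.5 nM final, 16 hr exposure at 37C and 0% CO2, luminescent detection.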

[18] = qHTS assay to identify small molecule phospholipidosis (PLD) inducers (AID 1259344; active = well fitted curve in the direction sought with a large enough effect; an effect the other way counts as inactive or inconclusive)
Method in brief: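 Accumulated phospholipid, stained red by LipidTOX during 24 h compound treatment of HepG2 cells at 37 C, is quantified from images as pit number and intensity, normalised per cell using Hoechst-stained nuclei.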

[19] = qHTS assay to identify small molecule HDAC inhibitors - cell viability counter screen (AID 1259365)
Method in brief: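 HCT-116 (wild type), 1,500 cells/well, overnight 37C/5% CO2; compound in DMSO 2hr; CellTiter-Glo 30min RT; luminescence read.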

[20] = qHTS RealTime-Glo MT Cell Viability Assay in HEK293 cells - 8 hour (AID 1224887)
Method in brief: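 600 HEK293 cells per well, dispensed already mixed with RealTime-Glo MT reagents. Compound dosing came 5 h later. The same wells were read for luminescence at 0, 8, 16, 24, 32 and 40 h of exposure at 37 C.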
% is scaled to controls: 0 for no effect and ±100 for the full control effect.

CCOc1cc([N+](=O)[O-])c(OCC)cc1N1CCOCC1
inactive: Potency [1] | outcome [2] | Potency [3] | Potency [4] | outcome [5] | outcome [7] | Potency [8] | outcome [9] | outcome [10] | Potency [11] | Potency [12] | Potency [13] | Potency [14] | outcome [15]
active: Potency [6] 15.5 µM

Oc1cn2c(n1)Nc1ccc(Cl)c(Cl)c1C2
inactive: cytotoxicity increase [1] -4.2% [at 15.8 µM] | cytotoxicity [2] 3.67% [at 15.8 µM] | cytotoxicity increase [3] -1.99% [at 15.8 µM] | cytotoxicity increase [4] 1.16% [at 15.8 µM] | activity change, negative = cytotoxic [5] 1.52% [at 15.8 µM] | activity change, negative = cytotoxicity [6] 2% [at 15.8 µM] | activity change, negative = cytotoxicity [8] -2.51% [at 15.8 µM] | activity change, negative = cytotoxicity [16] 0.999% [at 19 µM] | viability change, negative = cytotoxic [10] 1.91% [at 19 µM] | activity, negative = inhibition [17] 16.6% [at 19 µM] | outcome [18] | activity change, negative = inhibition [12] -1.7% [at 19 µM] | activity change, negative = cytotoxicity [19] 1.3% [at 19 µM] | viability change, negative = cytotoxic [13] 3.75% [at 19 µM] | viability change, negative = cytotoxic [14] -4.16% [at 19 µM] | activity change [15] -0.534% [at 18.9 µM]

CC(CC=O)CCCC(C)(C)O (stereo unspecified)
inactive: Potency [1] | outcome [2] | Potency [3] | Potency [4] | outcome [5] | Potency [6] | outcome [7] | Potency [8] | outcome [9] | Potency [16] | outcome [10] | Potency [17] | outcome [18] | Potency [12] | outcome [19] | Potency [13] | Potency [14] | outcome [15]

CCCCCCCCOS(=O)(=O)O
inactive: Potency [1] | Potency [3] | Potency [4] | outcome [5] | Potency [6] | Potency [20] | outcome [7] | Potency [8] | outcome [9] | Potency [16] | outcome [10] | Potency [11] | Potency [12] | outcome [19] | Potency [13] | Potency [14] | outcome [15]

Oc1ccccc1-c1nnco1
inactive: Potency [1] | outcome [2] | Potency [3] | Potency [4] | outcome [5] | Potency [6] | outcome [7] | outcome [9] | Potency [16] | outcome [10] | Potency [17] | Potency [11] | Potency [12] | Potency [13] | Potency [14] | outcome [15]

Cc1ccccc1C(=O)Nc1ccc(C(=O)N2CCCC(N(C)C)c3ccccc32)cc1 (stereo unspecified)
inactive: Potency [1] | outcome [2] | Potency [4] | outcome [5] | Potency [20] | outcome [9] | outcome [10] | Potency [11] | Potency [12] | outcome [19] | outcome [15]
active: Potency [3] 7.56 µM

CCOC(=O)c1ncn2c1CN(C)C(=O)c1cc(F)ccc1-2
inactive: Potency [1] | outcome [2] | Potency [3] | Potency [4] | outcome [5] | Potency [6] | outcome [7] | Potency [8] | outcome [9] | Potency [16] | outcome [10] | Potency [17] | outcome [18] | Potency [12] | outcome [19] | Potency [13] | Potency [14] | outcome [15]

C[C@@H]1O[C@@H](O[C@@H]2[C@@H](O)[C@H](OCCc3ccc(O)c(O)c3)O[C@H](CO[C@@H]3O[C@H](CO)[C@@H](O)[C@H](O)[C@H]3O)[C@H]2OC(=O)/C=C/c2ccc(O)c(O)c2)[C@H](O)[C@H](O)[C@H]1O
inactive: Potency [1] | outcome [2] | Potency [4] | outcome [5] | Potency [6] | Potency [20] | outcome [7] | Potency [8] | outcome [9] | outcome [10] | Potency [12] | outcome [19] | outcome [15]

CC(C)(C)c1nnc(NS(=O)(=O)c2ccc(N)cc2)s1
inactive: Potency [1] | outcome [2] | Potency [3] | Potency [4] | outcome [5] | Potency [6] | outcome [7] | Potency [8] | outcome [9] | outcome [10] | Potency [17] | Potency [11] | Potency [12] | outcome [19] | Potency [13] | Potency [14] | outcome [15]

BrCc1cccc(Oc2ccccc2)c1
active: Potency [17] 54.5 µM
inactive: Potency [1] | outcome [2] | Potency [4] | outcome [5] | Potency [6] | Potency [20] | outcome [9] | Potency [16] | outcome [10] | Potency [12] | outcome [19] | Potency [13] | Potency [14] | outcome [15]

Nc1nnc(-c2cccc(Cl)c2Cl)c(N)n1
inactive: Potency [1] | outcome [2] | Potency [3] | Potency [4] | outcome [9] | Potency [16] | outcome [10] | outcome [18] | Potency [12] | outcome [19] | Potency [13] | Potency [14] | outcome [15]

C=Cc1ccccn1
inactive: Potency [1] | outcome [2] | Potency [3] | Potency [4] | outcome [5] | Potency [6] | outcome [7] | Potency [8] | outcome [9] | outcome [10] | Potency [12] | outcome [19] | Potency [13] | Potency [14] | outcome [15]

CC(C)=CCOC(=O)c1ccccc1
inactive: Potency [1] | outcome [2] | Potency [4] | outcome [5] | Potency [6] | Potency [20] | outcome [7] | Potency [8] | outcome [9] | outcome [10] | Potency [12] | outcome [19] | Potency [13] | Potency [14] | outcome [15]

CC(C)CC(=O)O
inactive: outcome [2] | Potency [3] | Potency [4] | outcome [5] | Potency [6] | Potency [20] | outcome [7] | Potency [8] | outcome [9] | Potency [16] | outcome [10] | Potency [12] | outcome [19] | Potency [13] | Potency [14] | outcome [15]

C=C(C)C(=O)OCc1ccccc1
inactive: Potency [1] | Potency [3] | Potency [4] | outcome [5] | Potency [6] | outcome [7] | Potency [8] | outcome [9] | Potency [16] | outcome [10] | Potency [11] | Potency [12] | outcome [19] | Potency [13] | Potency [14] | outcome [15]

CCN(C)C(=O)Oc1cccc([C@H](C)N(C)C)c1
inactive: outcome [2] | Potency [3] | Potency [4] | outcome [5] | Potency [6] | Potency [20] | outcome [7] | Potency [8] | outcome [9] | Potency [16] | outcome [10] | Potency [17] | Potency [11] | outcome [18] | Potency [12] | outcome [19] | Potency [13] | Potency [14] | outcome [15]
